Values joined by “and” are separate entries in the source; they are usually repeats but may differ in a detail not shown here. Equal entries are not always repeated. Compounds without any hit were thinned out: in the full panel of roughly 83,000, 20% have a hit.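 Values shown are percent growth following 48 h exposure of cells in 96-well plates to a single concentration of compound; below 10 was considered active.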 Active and inactive are the calls of the source.
tested on: NCI-H460 lung; experiment: NCI-60 one-dose screen, 48 h (100 = growth as untreated, 0 = no growth, -100 = all killed); conditions: 10 µM unless noted

Compound	growth
Cc1ccc2c(n1)C(=O)C(Cl)=C(Nc1ccc(C#N)cc1)C2=O	100% (inactive)
CC(C)(O)c1cncc(-c2ccc3ncc(C#N)c(N4CCc5cc(F)c(Cl)cc54)c3c2)c1	11.1% (inactive)
O=c1c2ccccc2cc2n1CCN=C2c1ccccc1	101% (inactive)
O=C(CN1CCN(c2cc(=O)[nH]c3ccc(F)cc23)CC1)N(c1ccccc1)c1ccccc1	104% (inactive)
CCc1cc(OC(=O)N2CCC(N3CCCCC3)CC2)ccc1Nc1cc(-c2ccc(-n3cccn3)cc2)[nH]n1	-15.5% (active)
CCCC/C(=C\c1ccc(O)c(O)c1)C(=O)NC(Cc1ccccc1)C(=O)C(=O)NCCc1ccc(OC)cc1 (stereo not drawn)	102% (inactive)
CN(C)c1ccc(-c2cc(-c3c[nH]c4ccccc34)nc(N)c2C#N)cc1	7.07% (active)
COc1cc(C(=O)c2cc(C(C)=O)c3ccc(C)cn23)cc(OC)c1OC	15.9% (inactive)
CCOC(=O)c1ccccc1NC1=C(Cl)C(=O)c2nc(C)ccc2C1=O	99.8% (inactive)
CN(C)S(=O)(=O)c1ccc(-c2nc(C(Cl)Cl)nc3cc(-c4ccccc4)nn23)cc1	89% (inactive)
CN1CCN(c2ccc(Nc3nc(NCCCNS(=O)(=O)c4ccc(Cl)cc4)c4sccc4n3)cc2)CC1	7.38% (active)
O=C1[C@@H]2Cc3c([nH]c4ccccc34)[C@H](c3ccc(Cl)cc3)N2C(=O)CN1C1CCN(Cc2ccccc2)CC1	34.4% (inactive)
CN1CCN(CCNc2nc(-c3cccc(NS(=O)(=O)c4cccc5c(N(C)C)cccc45)c3)cs2)CC1	70.7% (inactive)
C#C[C@]1(O)CC[C@H]2[C@@H]3CC=C4c5sc(Nc6ncccc6C)nc5CC[C@]4(C)[C@H]3CC[C@@]21C	0.476% (active)
CC(=O)N(O)CCCCCNC(=O)CCC(=O)N(O)CCCCCNC(=O)CCC(=O)N(O)CCCCCN(CCCCCCCCCC[P+](c1ccccc1)(c1ccccc1)c1ccccc1)CCCCCCCCCC[P+](c1ccccc1)(c1ccccc1)c1ccccc1	-12.4% (active)
O=C1Nc2ccccc2/C1=N\c1nnc(-c2ccccc2)o1	99.2% (inactive)
CCCCCCCCCC(=O)NC(C)(C)C(=O)N1CCC[C@H]1C(=O)N[C@@H](CC(C)C)C(=O)N[C@@](C)(CC)C(=O)N[C@@H](CCC(N)=O)C(=O)N[C@H](CCC(N)=O)C(=O)NC(C)(C)C(=O)NC(C)(C)C(=O)N[C@@H](CCC(N)=O)C(=O)N[C@H](CC(C)C)C(=O)N[C@H](CO)CC(C)C	-83.6% (active) and -71% (active)

Compound	growth
Fc1cccc(Cl)c1/C=N/Nc1nc(N/N=C/c2c(F)cccc2Cl)nc(N2CCCCC2)n1	19.9% (inactive)
Cc1ccc(/C(N)=N/C(N)=N/c2nc3ccccc3s2)cc1	75.7% (inactive)
CCc1cc2c(cc1Cl)nc1c(=O)[nH]c(=O)nc-1n2CCOCC(C)(C)C	56.4% (inactive)
Cc1csc(/N=C(N)/N=C(\N)c2cccc(Br)c2)n1	98.1% (inactive)
Brc1cccc(-c2cc(-c3cnc4c(c3)OCCO4)n[nH]2)c1	17.4% (inactive)
CN(C)CC(=O)Nc1nc(-c2cccc(NS(=O)(=O)c3cccc4c(N(C)C)cccc34)c2)cs1	92.4% (inactive)
O=C(/C=C/c1cc(Cl)ccc1Cl)Nc1ncc(Cc2ccc(Cl)cc2)s1	0.165% (active)
Nc1ncc(-c2ccc3ncnc(NCc4ccccc4)c3c2)cn1	44.7% (inactive)
Cc1ccc(-c2cc3nc(C(Cl)Cl)nc(-c4ccc(S(=O)(=O)N(C)C)cc4)n3n2)cc1	93.5% (inactive)
CCN(CC)CCOc1ccc(C(=C(c2ccccc2)C2CCCC2)c2ccc(OCCN(CC)CC)cc2)cc1	17.2% (inactive)
COC(=O)c1cccc(NC2=C(Cl)C(=O)c3nc(C)ccc3C2=O)c1	101% (inactive)
COc1cc(/C=N\NC(=O)c2ccc3nc(-c4ccc(Br)cc4)[nH]c3c2)cc(OC)c1OC	42.3% (inactive)
NC1=NC2(CCCC2)N(c2ccc(S(=O)(=O)Nc3nccs3)cc2)C(N)=N1	102% (inactive)
N#C/C(=N\Nc1ccc(F)cc1)C(=O)Nc1cc(-c2ccccc2)nn1-c1ccccc1	4.31% (active)
Cc1ccc(S(=O)(=O)c2nc(-c3ccc(F)cc3)oc2S(C)(=O)=O)cc1	101% (inactive)
CC(O)c1cccc(/C(N)=N/C(N)=N/c2nc3ccccc3s2)c1 (stereo not drawn)	85.4% (inactive)
